Experimental findings from ChEMBL document CHEMBL1961873, “Compounds: GSK PKIS; Assays: Nanosyn kinase panel” (2012) are described below.

Assay [1] addresses Mitogen-activated protein kinase 3 (Homo sapiens) (UniProt P27361). The following applies: at 1 µM.
In assay [2] the target is SRSF protein kinase 3 (Homo sapiens) (UniProt Q9UPE1). The following applies: at 0.1 µM.
Assay [3] has the same target. Conditions: at 1 µM.
For assay [4], the target named is Mitogen-activated protein kinase 14 (Homo sapiens) (UniProt Q16539). Conditions: at 0.1 µM.
Assay [5] has the same target. Conditions: at 1 µM.
Assay [6] has as its target Mitogen-activated protein kinase 11 (Homo sapiens) (UniProt Q15759). The following applies: at 0.1 µM.
For assay [7] the target is unchanged. The following applies: at 1 µM.
Assay [8] addresses T1, Mitogen-activated protein kinase 13 (Homo sapiens) (UniProt O15264).
T1 sequence (whole entry): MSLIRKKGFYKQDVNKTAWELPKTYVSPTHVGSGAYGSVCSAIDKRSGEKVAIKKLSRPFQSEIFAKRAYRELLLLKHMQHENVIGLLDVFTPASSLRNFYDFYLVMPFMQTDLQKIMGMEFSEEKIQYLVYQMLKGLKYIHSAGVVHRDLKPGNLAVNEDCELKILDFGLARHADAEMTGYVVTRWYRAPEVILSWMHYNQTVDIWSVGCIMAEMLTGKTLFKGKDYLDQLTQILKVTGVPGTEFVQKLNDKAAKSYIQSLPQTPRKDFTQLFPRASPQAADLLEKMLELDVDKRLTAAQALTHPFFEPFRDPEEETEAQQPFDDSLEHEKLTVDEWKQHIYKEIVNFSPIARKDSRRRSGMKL
The following applies: at 0.1 µM.

The target in assay [9] is T1, Mitogen-activated protein kinase 13 (Homo sapiens). Conditions: at 1 µM.
Assay [10] addresses T2, Mitogen-activated protein kinase 12 (Homo sapiens) (UniProt P53778).
T2 sequence (whole entry): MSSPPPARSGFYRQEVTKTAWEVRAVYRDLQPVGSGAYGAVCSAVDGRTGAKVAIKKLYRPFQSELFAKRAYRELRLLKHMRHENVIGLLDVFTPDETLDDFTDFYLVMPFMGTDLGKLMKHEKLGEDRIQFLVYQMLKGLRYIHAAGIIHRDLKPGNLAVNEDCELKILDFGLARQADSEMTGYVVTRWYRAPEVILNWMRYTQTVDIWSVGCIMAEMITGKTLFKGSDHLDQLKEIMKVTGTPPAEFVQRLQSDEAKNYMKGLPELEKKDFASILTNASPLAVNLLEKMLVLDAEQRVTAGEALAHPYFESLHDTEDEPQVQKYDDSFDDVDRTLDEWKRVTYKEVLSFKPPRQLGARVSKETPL
Conditions: at 0.1 µM.

For assay [11], the target named is T2, Mitogen-activated protein kinase 12 (Homo sapiens). Conditions: at 1 µM.
The target of assay [12] is SRSF protein kinase 1 (Homo sapiens) (UniProt Q96SB4). Conditions: at 0.1 µM.
The target is the same in assay [13]. The following applies: at 1 µM.
Assay [14] has as its target Phosphatidylinositol 4,5-bisphosphate 3-kinase catalytic subunit alpha isoform (Homo sapiens) (UniProt P42336). The following applies: at 0.1 µM.
For assay [15] the target is unchanged. The following applies: at 1 µM.
The target in assay [16] is T3, Phosphatidylinositol 4,5-bisphosphate 3-kinase catalytic subunit delta isoform (Homo sapiens) (UniProt O00329).
T3 sequence (whole entry): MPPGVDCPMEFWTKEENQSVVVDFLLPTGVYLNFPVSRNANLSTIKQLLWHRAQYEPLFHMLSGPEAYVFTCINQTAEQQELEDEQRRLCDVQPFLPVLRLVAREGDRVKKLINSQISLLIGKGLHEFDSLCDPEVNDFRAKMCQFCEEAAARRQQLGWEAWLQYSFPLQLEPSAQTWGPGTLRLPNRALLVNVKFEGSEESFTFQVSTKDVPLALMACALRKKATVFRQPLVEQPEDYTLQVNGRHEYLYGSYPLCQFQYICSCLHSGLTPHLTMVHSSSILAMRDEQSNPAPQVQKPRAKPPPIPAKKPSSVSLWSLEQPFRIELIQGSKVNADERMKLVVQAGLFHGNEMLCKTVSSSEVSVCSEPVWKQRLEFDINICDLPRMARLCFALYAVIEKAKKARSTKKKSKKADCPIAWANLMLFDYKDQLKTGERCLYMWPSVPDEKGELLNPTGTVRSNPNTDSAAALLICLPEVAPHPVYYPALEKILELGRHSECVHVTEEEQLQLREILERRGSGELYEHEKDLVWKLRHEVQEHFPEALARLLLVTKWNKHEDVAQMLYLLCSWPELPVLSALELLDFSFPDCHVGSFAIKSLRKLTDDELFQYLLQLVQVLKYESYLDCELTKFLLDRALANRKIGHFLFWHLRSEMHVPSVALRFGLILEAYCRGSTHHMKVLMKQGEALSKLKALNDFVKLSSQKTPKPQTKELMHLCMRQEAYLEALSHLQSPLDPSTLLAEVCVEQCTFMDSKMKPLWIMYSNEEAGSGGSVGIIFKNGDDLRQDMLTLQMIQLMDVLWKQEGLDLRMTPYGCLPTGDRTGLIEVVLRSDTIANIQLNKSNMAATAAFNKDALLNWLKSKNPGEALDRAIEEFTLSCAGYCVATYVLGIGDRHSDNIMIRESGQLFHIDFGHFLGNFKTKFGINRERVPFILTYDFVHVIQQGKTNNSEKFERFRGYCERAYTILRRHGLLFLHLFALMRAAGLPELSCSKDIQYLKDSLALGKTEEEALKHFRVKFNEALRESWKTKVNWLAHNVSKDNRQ
The following applies: at 0.1 µM.

The target of assay [17] is T3, Phosphatidylinositol 4,5-bisphosphate 3-kinase catalytic subunit delta isoform (Homo sapiens). The following applies: at 1 µM.
Assay [18] addresses Phosphatidylinositol 4-kinase beta (Homo sapiens) (UniProt Q9UBF8). Conditions: at 0.1 µM.
For assay [19] the target is unchanged. Conditions: at 1 µM.
Assay [20] concerns the target Sphingosine kinase 1 (Homo sapiens) (UniProt Q9NYA1). The following applies: at 0.1 µM.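 Further: mean percent inhibition of SPHK1 activity, measured within the GSK PKIS screening panel.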

Chain of SRSF protein kinase 1 (Homo sapiens) (Q96SB4 whole entry): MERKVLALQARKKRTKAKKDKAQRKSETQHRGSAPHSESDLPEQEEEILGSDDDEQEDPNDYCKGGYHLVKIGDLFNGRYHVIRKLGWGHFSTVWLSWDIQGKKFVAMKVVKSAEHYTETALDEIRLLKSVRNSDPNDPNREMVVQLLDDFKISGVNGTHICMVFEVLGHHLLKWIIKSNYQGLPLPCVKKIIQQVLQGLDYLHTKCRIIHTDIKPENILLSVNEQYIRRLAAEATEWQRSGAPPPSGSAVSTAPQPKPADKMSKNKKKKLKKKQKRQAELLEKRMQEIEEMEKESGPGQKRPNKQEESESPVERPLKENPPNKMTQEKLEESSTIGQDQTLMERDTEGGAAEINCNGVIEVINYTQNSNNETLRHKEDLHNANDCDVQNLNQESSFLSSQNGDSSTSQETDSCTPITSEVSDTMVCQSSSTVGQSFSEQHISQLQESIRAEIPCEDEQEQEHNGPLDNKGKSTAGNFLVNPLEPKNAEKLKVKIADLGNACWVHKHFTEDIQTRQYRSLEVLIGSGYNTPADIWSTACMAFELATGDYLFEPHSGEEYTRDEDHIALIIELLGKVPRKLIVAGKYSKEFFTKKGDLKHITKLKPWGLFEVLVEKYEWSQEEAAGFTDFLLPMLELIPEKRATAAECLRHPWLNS
Chain of Phosphatidylinositol 4-kinase beta (Homo sapiens) (Q9UBF8 2-816 limits assumed): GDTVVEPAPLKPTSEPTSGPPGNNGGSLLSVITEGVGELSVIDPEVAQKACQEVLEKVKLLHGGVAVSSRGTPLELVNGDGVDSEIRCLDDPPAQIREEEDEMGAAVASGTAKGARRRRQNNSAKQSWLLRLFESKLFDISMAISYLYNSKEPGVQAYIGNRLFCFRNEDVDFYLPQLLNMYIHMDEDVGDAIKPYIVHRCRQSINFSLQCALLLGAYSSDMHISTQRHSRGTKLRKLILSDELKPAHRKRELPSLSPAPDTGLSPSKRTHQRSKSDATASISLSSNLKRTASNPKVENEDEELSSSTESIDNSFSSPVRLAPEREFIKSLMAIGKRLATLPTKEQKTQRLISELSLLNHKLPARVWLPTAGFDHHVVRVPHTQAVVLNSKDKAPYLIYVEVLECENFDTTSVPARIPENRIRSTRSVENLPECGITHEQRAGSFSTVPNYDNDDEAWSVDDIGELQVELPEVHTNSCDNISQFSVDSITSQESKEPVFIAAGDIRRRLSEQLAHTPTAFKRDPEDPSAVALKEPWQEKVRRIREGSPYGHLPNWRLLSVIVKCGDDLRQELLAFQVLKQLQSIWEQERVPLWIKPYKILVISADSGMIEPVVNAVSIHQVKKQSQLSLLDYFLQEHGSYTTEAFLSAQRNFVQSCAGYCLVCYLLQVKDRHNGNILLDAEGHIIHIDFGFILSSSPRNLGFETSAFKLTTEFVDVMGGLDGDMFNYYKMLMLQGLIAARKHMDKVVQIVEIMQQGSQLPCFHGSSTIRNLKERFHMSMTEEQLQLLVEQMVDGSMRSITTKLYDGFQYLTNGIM
Chain of Mitogen-activated protein kinase 11 (Homo sapiens) (Q15759 whole entry): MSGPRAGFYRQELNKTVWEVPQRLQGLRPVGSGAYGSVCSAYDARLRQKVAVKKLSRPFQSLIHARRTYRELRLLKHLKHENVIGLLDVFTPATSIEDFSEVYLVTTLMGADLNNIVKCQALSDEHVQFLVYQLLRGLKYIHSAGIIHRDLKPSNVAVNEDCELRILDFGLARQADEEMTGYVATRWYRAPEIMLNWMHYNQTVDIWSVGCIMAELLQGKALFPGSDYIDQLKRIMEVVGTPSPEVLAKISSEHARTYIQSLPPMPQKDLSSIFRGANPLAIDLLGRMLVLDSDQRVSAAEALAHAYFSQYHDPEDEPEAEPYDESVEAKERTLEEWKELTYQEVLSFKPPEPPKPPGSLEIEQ
Chain of Phosphatidylinositol 4,5-bisphosphate 3-kinase catalytic subunit alpha isoform (Homo sapiens) (P42336 whole entry, canonical isoform): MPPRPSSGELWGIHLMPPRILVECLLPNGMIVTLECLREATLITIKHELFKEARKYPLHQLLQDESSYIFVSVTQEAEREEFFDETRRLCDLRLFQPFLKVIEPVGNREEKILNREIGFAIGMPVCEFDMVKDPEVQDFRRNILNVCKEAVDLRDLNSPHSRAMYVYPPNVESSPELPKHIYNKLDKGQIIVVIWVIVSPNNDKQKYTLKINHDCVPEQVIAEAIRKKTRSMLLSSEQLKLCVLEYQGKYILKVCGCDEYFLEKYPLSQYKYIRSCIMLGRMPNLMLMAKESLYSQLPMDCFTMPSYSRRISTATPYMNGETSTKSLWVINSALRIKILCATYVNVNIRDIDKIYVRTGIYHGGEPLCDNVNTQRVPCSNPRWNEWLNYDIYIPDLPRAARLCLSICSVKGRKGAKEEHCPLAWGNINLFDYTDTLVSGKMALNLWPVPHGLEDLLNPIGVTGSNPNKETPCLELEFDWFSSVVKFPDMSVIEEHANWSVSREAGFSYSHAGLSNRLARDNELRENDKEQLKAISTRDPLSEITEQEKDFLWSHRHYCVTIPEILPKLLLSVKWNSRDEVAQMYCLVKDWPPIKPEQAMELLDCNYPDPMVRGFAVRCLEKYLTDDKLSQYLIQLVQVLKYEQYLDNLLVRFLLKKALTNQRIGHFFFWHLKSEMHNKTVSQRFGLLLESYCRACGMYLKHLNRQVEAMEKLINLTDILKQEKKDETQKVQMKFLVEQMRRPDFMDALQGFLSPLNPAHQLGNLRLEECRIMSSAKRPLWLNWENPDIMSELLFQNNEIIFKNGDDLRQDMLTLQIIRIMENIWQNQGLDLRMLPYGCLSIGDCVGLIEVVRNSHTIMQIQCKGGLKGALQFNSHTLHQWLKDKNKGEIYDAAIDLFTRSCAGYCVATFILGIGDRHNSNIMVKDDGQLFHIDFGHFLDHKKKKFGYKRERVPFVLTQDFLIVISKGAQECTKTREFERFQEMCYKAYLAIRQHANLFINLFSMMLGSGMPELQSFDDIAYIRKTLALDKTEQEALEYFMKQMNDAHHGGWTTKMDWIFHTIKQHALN
Chain of Sphingosine kinase 1 (Homo sapiens) (Q9NYA1 whole entry): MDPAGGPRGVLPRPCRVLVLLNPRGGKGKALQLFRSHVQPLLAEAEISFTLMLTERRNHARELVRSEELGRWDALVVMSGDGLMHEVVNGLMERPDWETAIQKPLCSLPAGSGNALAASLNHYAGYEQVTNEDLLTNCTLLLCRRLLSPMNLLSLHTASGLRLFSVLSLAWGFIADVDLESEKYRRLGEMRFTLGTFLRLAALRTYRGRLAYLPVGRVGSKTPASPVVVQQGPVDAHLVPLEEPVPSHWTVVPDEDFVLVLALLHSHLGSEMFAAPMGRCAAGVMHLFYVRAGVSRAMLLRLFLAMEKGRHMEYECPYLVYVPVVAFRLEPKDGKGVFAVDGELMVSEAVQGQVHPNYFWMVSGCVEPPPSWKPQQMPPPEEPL
Chain of Mitogen-activated protein kinase 14 (Homo sapiens) (Q16539 whole entry): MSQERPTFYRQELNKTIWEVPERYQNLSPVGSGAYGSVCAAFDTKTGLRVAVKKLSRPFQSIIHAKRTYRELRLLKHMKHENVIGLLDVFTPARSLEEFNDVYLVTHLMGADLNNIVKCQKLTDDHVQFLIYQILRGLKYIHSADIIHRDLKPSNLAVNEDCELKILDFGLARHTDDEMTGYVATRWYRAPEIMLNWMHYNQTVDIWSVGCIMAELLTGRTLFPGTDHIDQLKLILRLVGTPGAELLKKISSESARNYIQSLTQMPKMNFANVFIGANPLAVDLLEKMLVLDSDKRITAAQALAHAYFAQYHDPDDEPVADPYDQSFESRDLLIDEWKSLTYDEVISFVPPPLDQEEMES
Chain of Mitogen-activated protein kinase 3 (Homo sapiens) (P27361 whole entry): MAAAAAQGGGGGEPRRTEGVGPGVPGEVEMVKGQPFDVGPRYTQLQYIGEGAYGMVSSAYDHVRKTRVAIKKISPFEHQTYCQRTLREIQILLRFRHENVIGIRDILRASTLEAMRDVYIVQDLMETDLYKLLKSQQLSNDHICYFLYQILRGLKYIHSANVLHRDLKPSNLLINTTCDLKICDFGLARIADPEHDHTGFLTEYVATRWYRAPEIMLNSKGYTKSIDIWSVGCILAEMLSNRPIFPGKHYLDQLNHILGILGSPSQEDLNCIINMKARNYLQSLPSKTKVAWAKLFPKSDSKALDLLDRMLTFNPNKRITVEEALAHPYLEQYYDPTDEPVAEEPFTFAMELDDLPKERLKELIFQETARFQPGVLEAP
Chain of SRSF protein kinase 3 (Homo sapiens) (Q9UPE1 whole entry): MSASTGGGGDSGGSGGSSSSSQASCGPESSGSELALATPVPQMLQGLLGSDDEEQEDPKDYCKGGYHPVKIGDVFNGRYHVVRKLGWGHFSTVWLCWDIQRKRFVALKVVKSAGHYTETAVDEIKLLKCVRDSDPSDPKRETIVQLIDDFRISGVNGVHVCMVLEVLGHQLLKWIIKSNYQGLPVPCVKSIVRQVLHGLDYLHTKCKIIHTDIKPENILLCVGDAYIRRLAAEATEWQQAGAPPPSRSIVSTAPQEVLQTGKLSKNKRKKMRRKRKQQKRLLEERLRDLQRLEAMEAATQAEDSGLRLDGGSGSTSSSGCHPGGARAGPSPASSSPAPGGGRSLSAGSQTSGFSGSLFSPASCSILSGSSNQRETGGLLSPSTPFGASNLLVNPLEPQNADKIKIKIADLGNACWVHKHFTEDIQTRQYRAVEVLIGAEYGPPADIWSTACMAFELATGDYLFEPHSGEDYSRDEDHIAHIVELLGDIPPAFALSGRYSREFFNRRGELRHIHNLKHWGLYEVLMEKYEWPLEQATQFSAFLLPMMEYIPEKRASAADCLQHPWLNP

Regarding `Cc1ccc(C(=O)NC2CCCCC2)cc1-c1ccc(C(=O)NCC2CC2)cc1`, the inhibition in assay [1] was found to be 0.88%; in assay [2], 1.95%; in assay [3] it was 0.5%; in assay [4], 5.36%; in assay [5] it was 17.4%; in [6], 4.59%. The inhibition is 14.2% in assay [7]; 1.77% in assay [8]; 2.53% in assay [9]; -0.98% in assay [10]; 1.27% in [11]; -2.04% in assay [12]. The inhibition in assay [13] was -2.48%; in assay [14] it was 1.35%; in assay [15], -0.53%; in assay [16], 1.89%; in assay [17] it was 1.33%; in assay [18], 3.97%. Besides, the inhibition in assay [19] is -5.9%; in assay [20], -7.61%.
As for `NS(=O)(=O)c1cccc(-c2ccc3c(NC(=O)C4CC4)n[nH]c3c2)c1`, the inhibition in assay [1] was -0.05%; in [2], -0.57%; in assay [3], -6.73%; in [4], 6.37%; in assay [5] it was 9.34%; in assay [6], 1.5%. For the same molecule, the inhibition in assay [7] was 5.3%; in assay [8] it was -0.02%; in assay [9], -0.14%; in [10], -0.74%; in assay [11], -1.58%; in [12], 1.47%. The inhibition came out at 1.47% in assay [13]; 2.99% in assay [14]; 3.6% in [15]; 7.35% in assay [16]; 8.71% in assay [17]; 1.29% in [18]. Further, the results for the inhibition in assay [19] and in assay [20] were -3.98% and 0.58%, respectively.
For the molecule `COC(=O)Nc1nc2cc(Oc3cccc(NC(=O)Nc4cc(C(F)(F)F)ccc4F)c3)ccc2[nH]1`, the inhibition in assay [1] was 0.49%; in [2], -1.97%; in [3] it was -3.98%; in [4], 2.37%; in assay [5], 5.26%; in [6] it was 1.03%. Besides, the inhibition in assay [7] is 1.94%; in [8], -4.01%; in [9], -0.11%; in [10], 0.33%; in [11] it was -0.42%; in assay [12] it was -0.98%. Further, the inhibition is -3.74% in [13]; -3.27% in [14]; -1.03% in assay [15]; 0.19% in [16]; 0.17% in assay [17]; 1.18% in assay [18]. Besides, the inhibition in [19] was 0.44%; in assay [20] it was -0.62%.
On to `COc1ccc(-c2ccncc2)cc1C(N)=O`, for which the inhibition in assay [1] is 5.57%; in assay [2], 0.64%; in assay [3] it was -1.37%; in [4], 7.77%; in assay [5] it was 9.51%; in [6], -0.28%. Moreover, the inhibition is 5.04% in assay [7]; 5.1% in assay [8]; 6.16% in [9]; 4.29% in [10]; 5.57% in assay [11]; -3.43% in [12]. In addition, the inhibition was -2.49% in [13]; 5.07% in assay [14]; 4.31% in assay [15]; 2.29% in assay [16]; 3.83% in assay [17]; -1.68% in [18]. The inhibition is 4.03% in assay [19] and 1.01% in [20].
As to `CC1=C(C(=O)Nc2ccc3[nH]ncc3c2)C(c2ccc(Cl)c(Cl)c2)CC(=O)N1` (stereo not given), the inhibition is 14.6% in assay [1]; -0.02% in assay [2]; 1.57% in assay [3]; 1.46% in assay [4]; 4.94% in assay [5]; 0.46% in [6]. Further, the inhibition in assay [7] is 0.24%; in [8] it was -0.61%; in assay [9], 2.05%; in [10], -0.46%; in [11], 1.19%; in assay [12], -1.56%. Moreover, the inhibition is -3.22% in assay [13]; -0.33% in assay [14]; -0.79% in [15]; 0.18% in assay [16]; 1.04% in [17]; 0.44% in assay [18]. Besides, the inhibition was -1.19% in assay [19] and 0.43% in assay [20].
Consider `Nc1ncnc2occ(-c3ccc(NC(=O)Nc4cc(C(F)(F)F)cc(C(F)(F)F)c4)cc3)c12`, for which the inhibition was 2.23% in [1]; 1.52% in [2]; -0.42% in assay [3]; 2.48% in assay [4]; 11% in assay [5]; 0.21% in assay [6]. Besides, the inhibition in assay [7] was 8.68%; in assay [8] it was -0.42%; in assay [9], 14.5%; in assay [10], -0.95%; in [11] it was 10.2%; in assay [12], -0.82%. Moreover, the inhibition in [13] was determined as 0.68%; in assay [14] it was 0.61%; in [15], 2.7%; in assay [16], 2.62%; in assay [17], 3.45%; in [18], 1.16%. The inhibition in [19] was found to be 2.78%; in assay [20], 0.12%.
